# Data reported in PubChem BioAssay (NCATS).
# A number with no mark means an inactive call. Inconclusive results are not listed. The source made the active and inactive calls. Unless noted, calls come from the whole dose curve; as a rule, active = well fitted curve in the direction sought with a large enough effect; inconclusive = small, poorly fitted or top-dose-only effect, or another doubt; inactive = no such curve, though single readings can be large; an effect the other way counts as inactive or inconclusive.
# Columns and labels:
# [1] = Cell Viability - BJ (AID 421; calls by dose curve;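 note: potency is the fitted concentration of half-maximal effect; cells exposed to compound for 40 hours at 37 °C before readout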); details: BJ fibroblast viability, qHTS
# How it was run: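 Cytotoxicity as drop in intracellular ATP (CellTiter-Glo, 20 min RT) after 40 hr compound exposure of BJ fibroblasts at 37 °C. Titrations scaled between DMSO and 100 uM tamoxifen, Hill-fitted for AC50.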
# [2] = Cell Viability - Jurkat (AID 426;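 active = dose-dependent loss of cell ATP signal giving a full or clear fitted curve, ranked by lower potency value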; note: potency is the fitted concentration of half-maximal effect); details: qHTS
# How it was run: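 qHTS, 1536-well; Jurkat E6-1, 5000 cells/well, complete medium; cpd 40 hr, 37 °C; CellTiter-Glo 20 min RT; luminescence. AC50 by Hill fit.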
# [3] = Cell Viability - HepG2 (AID 433; calls by dose curve;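 note: potency is the fitted concentration of half-maximal effect; potency for ATP loss meaning cytotoxicity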); details: qHTS
# How it was run: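 In this qHTS format, a 40 h, 37 °C compound incubation of HepG2 cells in complete medium precedes a 20 min CellTiter-Glo step at room temperature. Tamoxifen and doxorubicin serve as positive controls; Hill-equation fits yield AC50.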
# [4] = Cell Viability - MRC5 (AID 434; calls by dose curve;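 note: potency is the fitted concentration of half-maximal effect; potency reflects cytotoxicity seen as loss of intracellular ATP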); details: MRC5 lung fibroblast viability, qHTS
# How it was run: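 MRC5 normal human lung fibroblasts, 1500 cells/well, exposed to compound for 40 hr at 37 C. Cellular ATP was read by CellTiter-Glo luminescence; data normalized to DMSO and 100 uM tamoxifen, with AC50 from Hill fits.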
# [5] = Cell Viability - SK-N-SH (AID 435; calls by dose curve;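 note: potency is the fitted concentration of half-maximal effect; compound exposure lasted 40 h at 37 °C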); details: SK-N-SH neuroblastoma cell viability qHTS
# How it was run: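 Human neuroblastoma line, 40 h exposure at 37 °C, ATP quantified via luciferase luminescence; DMSO and 100 uM tamoxifen define 0 and 100% inhibition for AC50 fitting.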
# [6] = Cell Viability - N2a (AID 540); details: N2a mouse neuroblastoma cell viability; at 92.2 µM (top of the series);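 note: plate controls were DMSO alone for no effect and tamoxifen control for full effect; nearly all actives have a fitted effect of over 45% in size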
# How it was run: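 Luminescent ATP signal (CellTiter-Glo, 20 min at room temperature) served as the viability read-out after N2a cells were treated with compounds for 40 hours at 37 °C. Concentration-response data were fitted to the Hill equation for AC50.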
# [7] = Cell Viability - NIH 3T3 (AID 541); details: NIH 3T3 cell viability, qHTS; at 92.2 µM (top of the series);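 note: plate controls were DMSO alone for no effect and tamoxifen positive control for full effect; nearly all actives have a fitted effect of over 25% in size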
# How it was run: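 Luminescent ATP signal (CellTiter-Glo) served as the viability read-out after NIH 3T3 cells were exposed to compounds over a concentration range for 40 hr at 37 °C. Hill-equation modelling of concentration-response data gave AC50.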
# [8] = Cell Viability - HUV-EC-C (AID 542); details: HUV-EC-C endothelial cell viability, qHTS; note: potency is the fitted concentration of half-maximal effect; nearly all actives have a fitted effect of over 35% in size
# How it was run: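 qHTS cytotoxicity: HUV-EC-C, 1000 cells/well, 5 hr settle, compound 40 hr 37 °C, CellTiter-Glo, luminescence. AC50 via Hill equation.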
# [9] = Cell Viability - H-4-II-E (AID 543); details: H-4-II-E rat hepatoma viability; note: potency is the fitted concentration of half-maximal effect; nearly all actives have a fitted effect of over 35% in size
# How it was run: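 Luminescent ATP signal (CellTiter-Glo) served as the viability read-out, with cytotoxicity seen as a concentration-dependent ATP drop. Cells were treated for 40 hours in complete medium. AC50 values derive from Hill-equation modelling.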
# [10] = Cell Viability - SH-SY5Y (AID 544); details: SH-SY5Y neuroblastoma cell viability; note: potency is the fitted concentration of half-maximal effect; nearly all actives have a fitted effect of over 55% in size
# How it was run: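 Luminescent ATP read-out (CellTiter-Glo) measures loss of viable SH-SY5Y neuroblastoma cells after 40 hr compound exposure at 37 °C. AC50 values derive from standard Hill modelling of qHTS concentration-response data.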
# [11] = Cell Viability - Renal Proximal Tubule (AID 545); details: renal proximal tubule cells viability, primary cells of rat origin; at 91.7 µM (top of the series);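 note: 0% = DMSO only and -100% = 100 µM tamoxifen; nearly all actives have a fitted effect of over 40% in size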
# How it was run: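 In this qHTS format, normal rat kidney-derived proximal tubule cells in complete culture medium receive compound titrations, then sit 40 hours at 37 °C before luciferase-based ATP quantitation; potency is reported as AC50 from concentration-response curves.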
# [12] = Cell Viability - Mesenchymal (AID 546); details: mesenchymal cells viability, qHTS;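 note: potency is the fitted concentration of half-maximal effect; cells exposed to compound for 40 hours before reading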
# How it was run: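 Human kidney mesenchymal cells from normal renal glomeruli, 1000 cells/well, rested 5 hr at 37 °C, then treated 40 hr at 37 °C in complete medium. Cellular ATP read by CellTiter-Glo luminescence; AC50 from Hill-equation fits.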
# [13] = Cellular Toxicity (caspase-3) HepG2 (AID 654);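 note: cells exposed to compound for 16 hours before reading; 0% = DMSO alone and 100% = caspase signal from 100 µM tamoxifen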
# How it was run: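 Cells plated 5 hr at 37 °C, compound added, incubated 16 hr at 37 °C. Caspase-Glo 3/7 reagent followed, 20 min at room temperature, then luminescence read. Activation scored as signal increase; AC50 from Hill fit.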
# [14] = Cellular Toxicity (caspase-3) Jurkat (AID 655);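 note: cells exposed to compound for 16 h at 37 °C before reading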
# How it was run: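 qHTS in human Jurkat T-cell leukemia line: 16 hr compound treatment at 37 °C, caspase-3/7 activity measured by Caspase-Glo luminescence. AC50 derived from Hill equation.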
# [15] = Cellular Toxicity (caspase-3) HUV-EC-C (AID 656);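 note: 0% = DMSO basal and 100% = 100 µM tamoxifen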
# How it was run: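 Concentration-dependent caspase 3/7 induction was assessed in HUV-EC-C cells exposed for 16 hours. Data scaled between DMSO and tamoxifen (100 uM) controls.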
# [16] = Cellular Toxicity (caspase-3) SHSY5Y (AID 657)
# How it was run: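 Readout: caspase-cleaved peptide-aminoluciferin substrate driving luciferase light in SH-SY5Y neuroblastoma cells after 16 h treatment. Response normalized to DMSO and 10 uM staurosporine controls.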
# [17] = Cellular Toxicity (caspase-3) BJ (AID 658);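 note: 0% = DMSO basal and 100% = 10 µM staurosporine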
# How it was run: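 BJ human foreskin fibroblasts, 1000 cells/well, treated 16 hours at 37 °C in complete medium; caspase 3/7 activity by Caspase-Glo luminescence after 1 hr at room temperature. Normalized to DMSO and 10 uM staurosporine; AC50 from Hill fits.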
# [18] = Cellular Toxicity (caspase-3) MRC-5 (AID 659);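 note: 0% = DMSO basal and 100% = 10 µM staurosporine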
# How it was run: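 MRC-5 human normal lung fibroblasts, 1500 cells/well, treated 16 h at 37 °C in complete medium. Caspase 3/7 measured by Caspase-Glo luminescence after 1 h at room temperature. Normalized to DMSO and 10 uM staurosporine; AC50 from Hill fit.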
# [19] = Cellular Toxicity (caspase-3) Mesangial (AID 660);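 note: combined caspase 3 and 7 activity read by Caspase-Glo luminescence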
# How it was run: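 Mesangial cells, 1000/well, 5 h settle at 37 °C; compound 16 h, 37 °C; Caspase-Glo 3/7 reagent 20 min RT; luminescence. Norm.: DMSO = 0%, tamoxifen 100 uM = 100%. AC50, Hill fit.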
# [20] = Cellular Toxicity (caspase-3) SK-N-SH (AID 661);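 note: 0% = DMSO basal and 100% = 10 µM staurosporine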
# How it was run: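 Human neuroblastoma SK-N-SH, 1500 cells/well, 5 hr pre-incubation, then compound 16 hr, 37 °C. Caspase-Glo 3/7 reagent, 1 hr RT, luminescence. Norm. to DMSO/10 uM staurosporine; Hill-fit AC50.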
# [21] = Cellular Toxicity (caspase-3) H-4-II-E (AID 663);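 note: cells exposed to compound for 16 hr before readout; 0% = DMSO basal and 100% = 100 µM tamoxifen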
# How it was run: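 Rat hepatoma H-4-II-E cells (1500/well) plated 5 hr, then exposed to compound titrations for 16 hr at 37 °C. Caspase-Glo 3/7 luminescence read after 20 min at RT; data normalized to DMSO and 100 uM tamoxifen, AC50 from Hill fits.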
# [22] = Cellular Toxicity (caspase-3) Hek293 (AID 664);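 note: cells exposed to compound for 16 h at 37 °C before readout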
# How it was run: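 Cells plated, 5 hr at 37 °C; compounds added; 16 hr at 37 °C; Caspase-Glo 3/7 reagent, 20 min RT; luminescence read. Activation expressed relative to DMSO and 100 uM tamoxifen, AC50 by Hill model.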
# [23] = Cellular Toxicity (caspase-3) N2a (AID 665);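 note: compound exposure lasted 16 h at 37 °C before readout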
# How it was run: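 N2a cells, 1500/well, 5 h settle at 37 °C; cpd 16 h, 37 °C; Caspase-Glo 3/7, 1 h RT; luminescence. Norm: DMSO = 0, 10 uM staurosporine = 100%. AC50, Hill fit.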
# [24] = Cellular Toxicity (caspase-3) NIH 3T3 (AID 666);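 note: caspase signal read after 16 h compound exposure; 0% = DMSO basal and 100% = 100 µM tamoxifen stimulation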
# How it was run: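 Luminescence from aminoluciferin released by caspase-3/7 cleavage of a peptide substrate served as read-out. Mouse fibroblast NIH 3T3 cells were exposed to compounds over a concentration range for 16 hours, and AC50 values came from standard Hill modelling.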
# [25] = Cell Viability - LYMP2-001 (AID 921); details: LYMP2-001 lymphoblastoid cell viability; note: potency is the fitted concentration of half-maximal effect; nearly all actives have a fitted effect of over 70% in size
# How it was run: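 A lymphoblastoid cell line of human origin was treated with library compounds across a concentration series for 24 hours, and viable cell number was estimated from ATP-driven luciferase light output. Hill modeling gave AC50.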
# [26] = MultiTox-Fluor Cytotoxicity Assay - LYMP1-001 - Dead Cells (AID 946)
# How it was run: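 Cytotoxicity as increased dead-cell protease fluorescence (bis-AAF-R110, 485/520 nm), read 60 min after MultiTox-Fluor reagent. Human lymphoblastoid line exposed 16 h; Hill-fitted AC50, with DMSO as 0% and 15 uM tetraoctylammonium bromide as 100%.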
# [27] = Cell Viability - LYMP1-002 - Assay at 16 hr (AID 948); details: LYMP1-002 lymphoblastoid cell viability; note: potency is the fitted concentration of half-maximal effect
# How it was run: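 In this qHTS, lymphoblastoid LYMP1-002 cells (human) receive compounds for 16 hr at 37 C. Viability is taken from CellTiter-Glo ATP luminescence, and AC50 derives from standard Hill fits.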
# [28] = MultiTox-Fluor Cytotoxicity Assay - LYMP1-002 - Dead Cells (AID 960); note: nearly all actives have a fitted effect of over 60% in size
# How it was run: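 LYMP1-002 cells 2500/well; 5 hr 37 C pre-incubation; compound 16 hr 37 C; MultiTox-Fluor reagent 60 min RT; dead-cell fluor Ex/Em 485/520. Norm. to DMSO (0%) vs 15 uM tetraoctylammonium bromide (100%); Hill AC50.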
# [29] = MultiTox-Fluor Cytotoxicity Assay - LYMP1-003 - Dead Cells (AID 961); note: nearly all actives have a fitted effect of over 70% in size
# How it was run: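 Dead-cell protease release, detected as bis-AAF-R110 fluorescence at 485/520 nm, was measured in LYMP1-003 cells after 16 h compound treatment at 37 C. AC50 values came from Hill-modeled qHTS curves normalized to DMSO (0%) and 15 uM tetraoctylammonium bromide (100%).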
# [30] = MultiTox-Fluor Cytotoxicity Assay - LYMP1-003 - Live Cells (AID 962); details: LYMP1-003 lymphoblastoid cells, MultiTox-Fluor live-cell protease fluorescence; note: potency is the fitted concentration of half-maximal effect
# How it was run: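 qHTS, 1536-well; 2500 cells/well LYMP1-003; 5 hr 37 C settle; cpd 16 hr 37 C; MultiTox-Fluor reagent 60 min RT; live-cell protease fluor. 405/510; Hill-fit AC50; tetraoctylammonium bromide pos. ctrl.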
# [31] = Cell Viability - LYMP1-003 - Assay at 24 hr (AID 963); details: LYMP1-003 lymphoblastoid cell viability; note: potency is the fitted concentration of half-maximal effect
# How it was run: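 Cells seeded at 2500/well, 5 hr at 37 C; compounds added; 24 hr at 37 C; CellTiter-Glo added, 30 min room temperature; luminescence read. Decrease in ATP taken as cytotoxicity, AC50 from Hill modelling.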
# [32] = Cell Viability - LYMP1-003 - Assay at 40 hr (AID 964); details: LYMP1-003 lymphoblastoid viability; note: potency is the fitted concentration of half-maximal effect; nearly all actives have a fitted effect of over 60% in size
# How it was run: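 Cells were seeded at 2500 per well and incubated 5 hr at 37 C. Compounds were added across a concentration series and left 40 hr at 37 C. CellTiter-Glo was added for 30 min at room temperature before luminescence reading.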
# [33] = Cell Viability - LYMP2-003 (AID 965); details: LYMP2-003 lymphoblastoid cell viability;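 note: potency is the fitted concentration of half-maximal effect; cells exposed to compounds for 24 h before reading; nearly all actives have a fitted effect of over 50% in size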
# How it was run: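 qHTS, human lymphoblastoid line, 2500 cells/well, complete medium. 24 h drug, 37 C. ATP-based luminescent readout; Hill-fit AC50.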
# [34] = Cell Viability - LYMP2-004 (AID 966); details: LYMP2-004 lymphoblastoid cell viability, qHTS; note: potency is the fitted concentration of half-maximal effect; nearly all actives have a fitted effect of over 65% in size
# How it was run: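 Cells seeded 2500/well, rested 5 hr at 37 C, dosed across a concentration series, incubated 24 hr at 37 C, then CellTiter-Glo added for 30 min at room temperature and luminescence read. Hill fitting gave AC50.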
# [35] = Cell Viability - LYMP2-005 (AID 967); details: LYMP2-005 lymphoblastoid cell viability; note: potency is the fitted concentration of half-maximal effect
# How it was run: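 Luciferase-based ATP quantitation served as the viability measure in human lymphoblastoid LYMP2-005 cells exposed to test compounds for 24 h at 37 C in complete culture medium. Potency (AC50) was obtained by fitting concentration-response curves with the Hill equation.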
# [36] = Cell Viability - LYMP2-009 (AID 968); details: LYMP2-009 lymphoblastoid cell viability; note: potency is the fitted concentration of half-maximal effect; nearly all actives have a fitted effect of over 55% in size
# [37] = Cell Viability - LYMP2-011 (AID 969); details: LYMP2-011 lymphoblastoid cells viability; note: potency is the fitted concentration of half-maximal effect; nearly all actives have a fitted effect of over 60% in size
# How it was run: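 2500 cells/well, 5 hr 37 C; compound added, 24 hr 37 C; CellTiter-Glo 30 min RT; luminescence. qHTS concentration-response, Hill-equation AC50. Tetraoctylammonium bromide positive control.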
# [38] = Cell Viability - LYMP2-013 (AID 970); details: LYMP2-013 lymphoblastoid cells viability; note: potency is the fitted concentration of half-maximal effect; nearly all actives have a fitted effect of over 55% in size
# How it was run: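 qHTS; 2500 lymphoblastoid cells/well; 5 hr 37 C settle; cpd 24 hr 37 C; CellTiter-Glo, 30 min RT; luminescence. AC50 = Hill fit.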
# [39] = Cell Viability - LYMP2-015 (AID 971); details: LYMP2-015 lymphoblastoid cell viability; note: potency is the fitted concentration of half-maximal effect; nearly all actives have a fitted effect of over 55% in size
# How it was run: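 Luminescent ATP read-out (CellTiter-Glo) served as the viability measure after lymphoblastoid cells were exposed to compounds for 24 hours at 37 C. Concentration-response data were fitted with the Hill equation to give AC50.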
smiles,measurement,setting,value
O=C1c2c(O)ccc([N+](=O)[O-])c2C(=O)c2c([N+](=O)[O-])ccc(O)c21,Potency,[1],28.5 µM (active)
same,Potency,[2],25.8 µM (active)
same,Potency,[3],27.4 µM (active)
same,Potency,[4],30.1 µM (active)
same,Potency,[5],28.8 µM (active)
same,"activity change, negative = cytotoxicity",[6],-111% (active)
same,"activity change, negative = cytotoxicity",[7],-139% (active)
same,Potency,[8],31.6 µM (active)
same,Potency,[9],31.6 µM (active)
same,Potency,[10],25.1 µM (active)
same,"activity change, negative = cytotoxicity",[11],-107% (active)
same,Potency,[12],31.6 µM (active)
same,outcome,[13],inactive
same,outcome,[14],inactive
same,outcome,[15],inactive
same,outcome,[16],inactive
same,outcome,[17],inactive
same,outcome,[18],inactive
same,outcome,[19],inactive
same,outcome,[20],inactive
same,outcome,[21],inactive
same,outcome,[22],inactive
same,outcome,[23],inactive
same,outcome,[24],inactive
same,Potency,[25],50.1 µM (active)
same,outcome,[26],inactive
same,Potency,[27],39.8 µM (active)
same,outcome,[28],inactive
same,outcome,[29],inactive
same,Potency,[30],50.1 µM (active)
same,Potency,[31],39.8 µM (active)
same,Potency,[32],39.8 µM (active)
same,Potency,[33],31.6 µM (active)
same,Potency,[34],31.6 µM (active)
same,Potency,[35],39.8 µM (active)
same,Potency,[36],31.6 µM (active)
same,Potency,[37],39.8 µM (active)
same,Potency,[38],50.1 µM (active)
same,Potency,[39],31.6 µM (active)
